Source: PubChem
The list is not random: actives were taken first. Their share in the collection is about 7.9%.
HCV inhibitor – inhibitors of hepatitis C virus infection; actives 3.4% (n = 340,000); Huh7.5.1 HCVcc-Cre infection, luciferase reporter, 44 h; Potency, µM (titrated, usually from 41.8 µM), without a hit: at the top dose activity change, negative = inhibition, hits mostly inhibitors; AID 651820; active = well fitted inhibition curve with a large enough effect; inconclusive = small, poorly fitted or top-dose-only effect, or another doubt; inactive = no such curve, though single readings can be large or run the other way; note: potency is the fitted concentration of half-maximal effect
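1,000 cells/well; 4 h culture; + compound; + HCVcc-Cre (~0.5 moi); 44 h; luciferase substrate, RT 15 min; read 15 sec.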
LASV entry inh – inhibitors of Lassa virus binding or cell entry; Lassa virus pseudotype entry inhibition, cell reporter; Potency, µM (top dose mostly 37.9 µM), inactives show top-dose activity change, negative = inhibition, most hits filed as inhibitors; actives 1.2% (n = 300,000); AID 540256; calls by dose curve; tested in HEK293 cells; note: potency is the fitted concentration of half-maximal effect; nearly all actives have a fitted effect of over 50% in size
Marburg entry inh – inhibitors of Marburg virus binding or cell entry | Marburg virus pseudotyped entry inhibition, cell reporter | Potency, µM (highest dose often 37.8 µM), inactives show top-dose activity change, negative = inhibition, hits mostly inhibitors | actives 1.8% (n = 300,000) | AID 540276; calls by dose curve; tested in HEK293 cells; note: potency is the fitted concentration of half-maximal effect
HCMV antiviral – inhibitors of human cytomegalovirus; HFF cells, HCMV-luciferase reporter, 72 h; active compounds read low; activity change, negative = inhibition, % at 57.5 µM; actives 4.5% (n = 410,000); AID 1259415; in the data active = activity change below about -60%; inconclusive = no clear call, values can overlap the other calls; inactive = above about -39%
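Two compound doses tested in HFFs infected with HCMV-luciferase, MOI 1 PFU/cell, 72 h at 37C. Lysate luminescence read with OneGlo; data normalized against buffer-only and 10uM Salinomycin inhibitor controls.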
FMDV antiviral – antivirals against foot and mouth disease virus | FMDV antiviral cell-based qHTS | actives 1.2% (n = 410,000) | Potency, µM (titrated, usually from 57.9 µM), for inactives: at the top dose activity change, negative = inhibition, hits mostly inhibitors; calls by dose curve; tested in HEK293T cells; note: read-out not given here; potency is the fitted concentration of half-maximal effect; nearly all actives have a fitted effect of over 45% in size
The depositor's hits bear a star; u = inconclusive; x = no result shown; [ ] = another dose, or the depositor's remark. % is set by controls: 0 for no effect and ±100 for the full control effect.

SMILES	HCV inhibitor	LASV entry inh	Marburg entry inh	HCMV antiviral	FMDV antiviral
COc1ccc(NC(=O)NCCCN2CCC(Cc3ccccc3)CC2)cc1	u	x	x	-26	0%
COc1ccc2c(c1)C(n1c(C)ccc1C)C(=O)N2C (stereo not given)	x	x	x	-6	x
CCCC(=O)N1CCN(c2ccc(NC(=O)c3ccc([N+](=O)[O-])o3)cc2Cl)CC1	u	u	u	-109*	20µM*
O=C(O)CSC1=c2ccccc2=NC1c1cccs1 (stereo not given)	x	x	8%	x	x
CC1=CC2/C=C(\C)CCC(O)C(O)/C=C/C(=O)C23C(=O)NC(CC(C)C)C3C1C (stereo not given)	u	x	x	x	6.3µM*
Cc1cc(C)n2c(Nc3c(C)cccc3C)c(-c3ccccn3)nc2n1	x	x	x	-69*	u
CCC(=O)N[C@H]1CC[C@@H](CCn2cc(C3CC3)nn2)O[C@@H]1CO	x	x	x	-9	-15%
Cc1onc(-c2ccccc2)c1C(=O)NCCN1Cc2ccccc2OC(c2ccsc2)C1 (stereo not given)	x	x	x	x	-19%
COc1ccc(/C=C/C=C2C(=O)NC(=S)NC2=O)cc1	u	u	u	7	40µM*
CC(CC(=O)Nc1nnc(C(C)(C)C)s1)c1ccccc1 (stereo not given)	13%	x	x	6	2%
Cn1c(-c2csc(-c3cccc(C(F)(F)F)c3)n2)n[nH]c1=S	8%	15%	14%	-84*	8%
COC(=O)C(c1ccccc1)(c1cn(C)c2ccccc12)C(Nc1ccccc1)c1ccccc1 (stereo not given)	x	x	x	-24	x
COc1ccc(Cl)cc1NC(=O)c1cc2c(s1)-c1ccccc1OC2	x	x	1%[46.1 µM]	-13	-12%
CC(C)C[C@@H](CN=[N+]=[N-])N1CCN(C)CCC1=O	7%	x	x	-62*	-8%
CC(=O)N1CCN(c2ccc(Oc3ccc([N+](=O)[O-])c(C(F)(F)F)c3)cc2)CC1	11µM*	u	u	x	u
COc1cc(NC(=O)COC(=O)CO/N=C(\C)c2ccc3c(c2)OCO3)cc(OC)c1	13%	x	x	0	-15%
COc1ccc(OCC(=O)N2CCN(C(=O)c3ccc(OC)c(OC)c3)CC2)cc1	x	5%[46.1 µM]	u	22	15%
O=C(Nc1ccc(Cl)c(S(=O)(=O)N2CCOCC2)c1)c1ccc2c(c1)OCCO2	10µM*	u	u	-62*	-23%
COc1ccc(-c2noc(-c3ccccc3-c3ccccc3)n2)cc1	u	-2%	-19%	-37	-10%
COc1cc(CNCCCN2CCOCC2)ccc1OCC(=O)Nc1cccc(C(F)(F)F)c1	10µM*	u	u	43	4%
COC(=O)c1cccc(NC(=O)c2ccc3c(c2)C(=O)N(CC2CCCO2)C3=O)c1 (stereo not given)	0%	1%	-14%	-9	u
CC[C@]12CCCN3CCc4c(n(c5ccccc45)C(=O)C1)[C@@H]32	6.3µM*	x	x	47	-25%
O=c1cnnc(N/N=C/c2ccccn2)[nH]1	6.3µM*	x	x	-32	-18%
CCN(CC)c1ccc2cc(NC(=O)CCC(=O)O)c(=O)oc2c1	4%	u	1.8µM*	-66*	x
Cc1ccccc1OC[C@H](O)Cn1c(N2CCN(c3ccccc3)CC2)nc2c1c(=O)[nH]c(=O)n2C	x	x	-20%	x	x
SMILES	HCV inhibitor	LASV entry inh	Marburg entry inh	HCMV antiviral	FMDV antiviral
Oc1ccccc1/C=N/Nc1ncc(Br)cn1	u	-5%	-24%	-98*	49%
CCc1nnc(NC(=O)c2ccc(S(=O)(=O)N(C)c3ccccc3)cc2)o1	7.1µM*	u	u	-75*	0%
Cc1ccc(C)c(N2CCN(CCCNC(=O)Cn3cc4c(n3)CCC(C)C4)CC2)c1 (stereo not given)	-13%	x	-1%	-2	0%
O=c1[nH]cc(CCc2ccccc2)c(=O)[nH]1	x	x	x	21	-29%
Cc1ccc(C)c(S(=O)(=O)N2[C@@H]3CC[C@@H](C3)[C@H]2c2nc3c(OCC4CCOCC4)cccc3[nH]2)c1	x	x	x	1	x
Nc1ncnc2c1nc(SCCO)n2Cc1ccccc1	10%	x	-1%[46.1 µM]	-74*	-25%
CC1Sc2ccc(S(=O)(=O)N3CCC(C(=O)NCc4ccc(Cl)cc4)CC3)cc2NC1=O (stereo not given)	u	-46%[46.1 µM]	u	-26	u
O=C(CSCc1ccc(Cl)cc1)Nc1ccc(-c2nnc(-c3ccccc3)o2)cc1	7.1µM*	18%	-3%	40	-19%
CC(=O)C(=Cc1ccc(Cl)cc1)C(=O)c1ccccc1	x	x	x	36	28µM*
COc1ccccc1CNC(=O)C(=O)NCC1OCCCN1S(=O)(=O)c1ccc(F)cc1C (stereo not given)	u	4%	-23%	-13	-9%
CC(C)(C)c1ccc(S(=O)(=O)NC(=O)C2(C)CCN2C(=O)C2CCCCC2)cc1 (stereo not given)	x	x	x	35	-10%
O=C(Cc1ccccc1Cl)Nc1cccc(S(=O)(=O)N2CCCCCC2)c1	u	x	x	-19	-16%
COC(=O)Cc1ccc(NC(=O)c2ccc3c(c2)C(=O)N(CC2CCCO2)C3=O)cc1 (stereo not given)	-1%	14%	10%	-30	28µM*
CN(C)c1ccc(C2NC(=O)c3ccccc3N2)cc1 (stereo not given)	u	u	10µM*	12	21%
O=C(COc1ccc(Cl)cc1Cl)N/N=C/c1ccc[nH]1	6.3µM*	x	x	-40	19%
COc1ccccc1Oc1ccc(-c2cnc3ccccc3n2)cc1[N+](=O)[O-]	u	u	u	-87*	1%
Cc1ccc(Nc2c(-c3ccccn3)nc3cccc(C)n23)cc1	6.3µM*	x	x	0	u
O=C(CSc1n[nH]c(=O)[nH]c1=O)Nc1ccc(SC(F)F)cc1	-4%	35%	-4%	-21	-21%
Cc1ccc(N(Cc2cccs2)C(=O)COc2ccccc2[N+](=O)[O-])cc1	x	u	u	-68*	26%
CCCCCCN(C(=O)CCCCCN1C(=O)NC(c2ccc(-c3ccccc3)cc2)C(C(=O)OCc2ccccc2)=C1C)C(C(=O)NCCCC)c1ccc(OCC(=O)OC)cc1 (stereo not given)	7%[8.37 µM]	5%	10%	x	x
Cc1cc(C(=O)N2CCN(c3cccc(Cl)c3)CC2)c(C)o1	u	u	6.3µM*	-1	u
Cc1nn(C)cc1CN(C)C(=O)c1nn2c(c1Br)NC(c1cccs1)CC2C(F)(F)F (stereo not given)	-19%	-18%[46.1 µM]	u	-31	-13%
CCOC(=O)C1CCN(c2cc3c(cc2NC(=O)c2ccccc2Cl)n(C)c(=O)n3C)CC1	u	2.5µM*	u	10	-29%
O=C(Nc1cccc(Br)c1)c1ccc(Cl)c(S(=O)(=O)N2CCOCC2)c1	4µM*	u	u	-98*	x
